Potency data for 38 compounds are collected here from PubChem BioAssay AID489008 (National Center for Advancing Translational Sciences (NCATS), 2010).

The structures appear in SMILES notation. Records with an inconclusive call do not appear. Active and inactive are the calls of the source. Calls follow the shape of the dose curve; as a rule, active = well fitted inhibition curve with a large enough effect; inconclusive = small, poorly fitted or top-dose-only effect; inactive = flat fitted curve, though single readings scatter.
Potency is read from the fitted curve at half-maximal effect.

Sequence of Ferritin light chain (Equus caballus) (P02791 2-175 limits assumed): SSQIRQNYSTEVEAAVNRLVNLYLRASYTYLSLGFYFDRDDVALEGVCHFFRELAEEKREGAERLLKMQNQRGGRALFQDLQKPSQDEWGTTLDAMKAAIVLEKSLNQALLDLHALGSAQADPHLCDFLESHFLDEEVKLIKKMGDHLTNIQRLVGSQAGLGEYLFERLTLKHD

This assay has as its target Ferritin light chain (Equus caballus) (UniProt P02791). Nature of the assay: Confirmation Assay for Identification of Novel General Anesthetics. Also: nearly all actives have a fitted effect of over 40% in size. To be noted: apoferritin 1-aminoanthracene fluorescence displacement. In short, it runs like this: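 Competitive displacement of profluorescent 1-aminoanthracene from 10 uM horse-spleen apoferritin in 50% saturated 1-AMA/PBS; 10 min RT, fluorescence Ex 380/Em 535. Normalized to free 1-AMA and complex; four-parameter Hill fit.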
As for `Nc1nc(-c2ccc3c(c2)CCCC3)cs1`, the Potency is 28.2 µM (active).

For `O=C(Oc1cccc(O)c1)C1CCCCC1`, the Potency was 11.2 µM (active).

As to `O=C(COC(=O)CC1CC2CCC1C2)NC(=O)NCc1ccco1` (stereo not drawn), the Potency was 22.4 µM (active).

Take `O=C(Nc1ccc(Cl)c(Cl)c1)OCc1cncs1`: the Potency is 28.2 µM (active).

As for `Nc1ccc(C23CC4CC(CC(C4)C2)C3)cc1`, the Potency was 7.08 µM (active).

As to `Cc1nnc(SCc2ccc(F)cc2Cl)s1`, the Potency is 22.4 µM (active).

For `Cc1ccc(CNC(=O)CN2N=C(c3ccccc3)CCC2=O)cc1`, the Potency is 5.19 µM (active).

As for `CCCCSC(=O)Nc1ccccc1`, the Potency was 7.08 µM (active).

Regarding `Cc1ccccc1NCc1ccccc1O`, the Potency was 15.8 µM (active).

As to `Cc1ccc(-c2ccc(=O)n(CC(=O)NCc3ccco3)n2)cc1`, the Potency was 11.2 µM (active).

Turning to `O=C(CN1N=C(c2ccc(Cl)cc2)CCC1=O)NCc1ccc(F)cc1`, the Potency was 5.82 µM (active).

For the compound `Cc1cc(OCC(=O)N(C)C2CCCCC2)cc(C)c1Cl`, the Potency was 35.5 µM (active).

With `Cc1ccc(Cl)cc1NC(=O)C1COc2ccccc2O1` (stereo not drawn), the Potency was 20 µM (active).

As to `NCCOc1ccc(C23CC4CC(CC(C4)C2)C3)cc1`, the Potency is 11.2 µM (active).

With `CCN(CC)C(=S)SCC(=O)c1ccc(F)cc1`, the Potency was 15.8 µM (active).

With `Cc1ccccc1Oc1ccccc1N`, the Potency is 15.8 µM (active).

On to `COc1ccc(NC(C)c2ccccc2)cc1` (stereo not drawn), for which the Potency is 15.8 µM (active).

As to `CC(C)c1ccccc1OCC(=O)N1CCCCCCC1`, the Potency is 11.2 µM (active).

For the compound `Cc1ccc(CN=C2Nc3ccccc3CS2)cc1`, the Potency was 14.1 µM (active).

Consider `COC(=O)c1ccc(/C=N/NC(=O)CC(=O)NC2CCCCC2)cc1`, for which the Potency is 7.08 µM (active).

With `Cc1ccc(F)c(NC(=O)CCc2ccccc2)c1`, the Potency is 15.8 µM (active).

Consider `CC1CCCC(NC(=O)COC(=O)c2ccc(N(C)C)cc2)C1C` (stereo not drawn), for which the Potency is 7.08 µM (active).

As for `CN(C)CC(=O)Nc1ccc(Oc2ccc(Cl)cc2)cc1`, the Potency is 28.2 µM (active).

As to `CSC(=O)NC12CC3CC(CC(C)(C3)C1)C2`, the Potency is 5.62 µM (active).

For `O=c1c2c3c(sc2ncn1-n1cccc1)CCCCC3`, the Potency is 10 µM (active).

In the case of `CC1(C)CC(=O)N(Cc2ccccc2)C(=O)C1`, the Potency was 8.91 µM (active).

For `Cc1ccccc1Cn1c(C)cc(C)c(C#N)c1=O`, the Potency was 15.8 µM (active).

With `COc1ccc(OCCC(=O)NCC23CC4CC(CC(C4)C2)C3)cc1`, the Potency was 6.31 µM (active).

In the case of `Clc1ccc(CNc2ccccn2)cc1`, the Potency was 15.8 µM (active).

Turning to `Fc1ccccc1CNc1ccc(Cl)cc1`, the Potency is 11.2 µM (active).

On to `COc1cc(CNCCO)ccc1OCCc1ccccc1`, for which the Potency is 15.8 µM (active).

As to `O=C1c2ccsc2SCCN1Cc1ccc(Cl)cc1Cl`, the Potency is 15.8 µM (active).

As for `Cc1ccc(NC(=O)N2CCCCCC2)cc1C`, the Potency was 6.31 µM (active).

Turning to `CN(C(=O)c1cncc(Br)c1)C1C2CC3CC(C2)CC1C3` (stereo not drawn), the Potency was 12.6 µM (active).

`Fc1ccccc1CSc1nncn1NC/C=C/c1ccccc1`: the Potency is 31.6 µM (active).

In the case of `COc1ccc(C2=Nn3c(nnc3-c3ccc(OC)cc3)SC2)cc1`, the Potency was 22.4 µM (active).

As to `CC1(C)CC(=O)c2c(noc2-c2ccccc2)C1`, the Potency is 17.8 µM (active).

For `NCCOc1ccc(C2CCCCC2)cc1`, the Potency is 7.94 µM (active).
